Bioassay records from PubChem BioAssay.
The entries come from a sample that favours hits as a whole.
ERK EGF block: qHTS Assay for Inhibitors of the ERK Signaling Pathway using a Homogeneous Screening Assay; Stimulation with EGF | HEK293-V1b, EGF-stimulated phospho-ERK AlphaScreen | Potency, µM (series often up to 11.5 µM), hits mostly inhibitors | 0.41% of 130,000 active | AID 1454, 2008; note: nearly all actives have a fitted effect of over 55% in size
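Stably V1b-transfected HEK293 cells; 30 min compound, then EGF 25 nM final for 5 min at 37C; 10 min lysis; phospho-ERK by AlphaScreen after 5 hr beads at room temperature.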
NPSR antag: qHTS Assay for Antagonists of the Neuropeptide S Receptor: cAMP Signal Transduction; CHO-NPSR cells, cAMP TR-FRET, antagonist mode; Potency, µM (doses to about 38.3 µM), hits mostly inhibitors; 1% of 220,000 active; AID 1461, 2008; note: nearly all actives have a fitted effect of over 50% in size
Target sequence (Q6W5P4 whole entry, looked up): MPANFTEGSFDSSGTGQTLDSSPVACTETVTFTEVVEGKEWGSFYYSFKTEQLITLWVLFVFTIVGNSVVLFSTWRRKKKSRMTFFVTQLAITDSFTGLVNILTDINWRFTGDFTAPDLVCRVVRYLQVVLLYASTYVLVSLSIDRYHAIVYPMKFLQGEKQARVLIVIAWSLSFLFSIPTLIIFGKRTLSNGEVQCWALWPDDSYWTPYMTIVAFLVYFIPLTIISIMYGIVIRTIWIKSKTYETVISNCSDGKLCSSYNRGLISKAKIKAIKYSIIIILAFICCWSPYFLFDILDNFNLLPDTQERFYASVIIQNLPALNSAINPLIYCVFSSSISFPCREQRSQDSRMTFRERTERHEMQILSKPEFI
Large screens that a line does not name were inactive. Calls come from the whole dose curve; as a rule, active = well fitted curve in the direction sought with a large enough effect; inconclusive = small, poorly fitted or top-dose-only effect, or another doubt; inactive = no such curve, though single readings can be large; an effect the other way counts as inactive or inconclusive.

COc1cccc([C@@H]2Oc3ccc(Br)cc3C[C@H]2OC(=O)Nc2ccc(OC(F)F)cc2)c1	none (no result: NPSR antag)
COc1ccc2c(c1)O[C@H](c1ccc3c(c1)OCO3)[C@@H](OC(=O)Nc1ccc(OC(F)F)cc1)C2=O	none (no result: NPSR antag)
N[C@H](Cc1cc(I)c(Oc2ccc(O)c(I)c2)c(I)c1)C(=O)O	none (no result: NPSR antag)
CC1CC1C(=O)OCC(=O)Nc1ccc(N=Nc2ccccc2)cc1 (configuration not stated)	ERK EGF block 20µM
CC1(C)CC(C(CCN(Cc2ccccc2)C(=O)c2ccco2)c2ccc(F)cc2)CCO1 (configuration not stated)	ERK EGF block 22.4µM, NPSR antag inconclusive
CCOC(=O)c1sc2nc(-c3ccco3)c3c(c2c1N)CC(C)(C)OC3	NPSR antag 10µM (no result: ERK EGF block)
O=C(Nc1nc(-c2ccccc2)c(C(=O)c2ccccc2)s1)c1ccc(S(=O)(=O)N2CCCC2)cc1	NPSR antag 6.3µM
O=C(O)c1ccc(COc2ccccc2/C=C2\NC(=O)N(Cc3ccccc3)C2=O)cc1	none
CCOC(=O)C1=C(C)NC(C)=C(C(=O)OCC)C1/C=C/c1ccccc1	none (no result: ERK EGF block)
CC#C[C@]1(O)CC[C@H]2[C@@H]3CCC4=CC(=O)CCC4=C3[C@H](c3ccc(N(C)C)cc3)C[C@@]21C	none (no result: NPSR antag)
COC(=O)CSc1ncnc2c1sc1nc(-c3ccco3)c3c(c12)CC(C)(C)OC3	none (no result: ERK EGF block)
COc1ccc2c(c1)C(=O)[C@H](OC(=O)N[C@H](C)C1CCCCC1)[C@@H](c1ccc(OC)c(Br)c1)O2	none (no result: NPSR antag)
O=c1c(-c2ccc(F)cc2)nc2cnc(Nc3ccccc3)nc2n1Cc1cccs1	none (no result: NPSR antag)
COCCNc1ccnc(-c2ccccc2CN(C)C)n1	none (no result: NPSR antag)
CC1=NN(c2ccccc2)C(=O)/C1=C\C=C1/N(C)c2ccccc2C1(C)C	ERK EGF block 12.6µM
COc1ccc2c(c1)N(C[C@@H](C)CN(C)C)c1ccccc1S2	none (no result: NPSR antag)
O=C(Nc1nc(-c2ccccc2)c(-c2ccccc2)s1)c1ccc(S(=O)(=O)N2CCCC2)cc1	none (no result: ERK EGF block)
COCCn1c(=O)c(-c2cc(F)cc(F)c2)nc2cnc(OC)nc21	none (no result: NPSR antag)
c1ccc(-n2nnnc2Sc2ncnc3sc4c(c23)CCCC4)cc1	none
CCCCC/C=C\C/C=C\C/C=C\C=C\C(=O)CCCC(=O)O	none (no result: NPSR antag)
CCCc1nc2ccccc2c(C(=O)OCC(=O)Nc2ccc(S(=O)(=O)N3CCOCC3)cc2)c1CC	NPSR antag 10µM (no result: ERK EGF block)
COCCn1c(=O)c(-c2cccs2)nc2cnc(OCc3ccccc3)nc21	none (no result: NPSR antag)
Cc1ccc(S(=O)(=O)N/N=C/c2cccn2-c2ccc(Cl)cc2)cc1	none
CN(C)C(=O)c1ccc(-c2nc(NCc3cccnc3)c3ccccc3n2)cc1	none (no result: NPSR antag)
Nc1ccc(SC(F)(F)F)cc1	none
CC1=NOC(=O)/C1=C\c1ccc(-c2cc(Cl)ccc2Cl)o1	NPSR antag 10µM (no result: ERK EGF block)
CCCCC/C=C\C/C=C\CCCCCCCC(=O)NCCc1ccc(O)c(O)c1	none (no result: NPSR antag)
Cc1ccc(Nc2c(-c3ccccn3)nc3ccc(C)cn23)cc1	NPSR antag 10µM
O=c1[nH]c2c(s1)C(c1cccnc1)C1C3CCC(C3)C1S2 (configuration not stated)	none
Cc1sc2ncnc(N)c2c1C	none
Cc1cccc(CNc2cc(-c3cccc(NS(C)(=O)=O)c3)ncn2)c1	none (no result: NPSR antag)
N#Cc1ccccc1Sc1ccccc1N	none (no result: ERK EGF block)
Cc1nc(N2CCOCC2)c2nc(-c3ccccc3)n(CC3CCN(C)CC3)c2n1	none (no result: NPSR antag)
CCOC(=O)/C(=C\c1ccc(Cl)cc1)c1nc2sc(C)c(C)c2c(=O)[nH]1	NPSR antag 7.9µM
CN1Cc2c(N3CCOCC3)nc3sc(C(=O)c4ccccc4)c(N)c3c2CC1(C)C	NPSR antag 12.6µM
O=c1cc(-c2ccc(O)cc2)oc2cc(O)ccc12	none (no result: NPSR antag)
CC#C[C@]1(O)CC[C@H]2[C@@H]3CCC4=CC(=O)CCC4=C3[C@@H](c3ccc(N(C)C)cc3)C[C@@]21C	NPSR antag 13µM
COc1cc2c(cc1OC)[C@H](C)N(CC1C(=O)O[C@@H]3C[C@@]4(C)CCC[C@H](C)[C@@]45OC5[C@H]13)CC2 (some centres not stated)	none (no result: NPSR antag)
CCCCCCCCCCCCC/C=C/[C@@H](O)[C@H](CO)NCCCCCCCC	none (no result: NPSR antag)
Cc1c(N=C2C=CC(=O)c3ccccc32)c(=O)n(-c2ccccc2)n1C	ERK EGF block inconclusive, NPSR antag 10µM
COC(=O)c1cccc(OCC(O)Cn2ccnc2)c1 (configuration not stated)	none (no result: ERK EGF block)
CN1CCc2nc3sc(C(=O)NCc4ccccc4)c(N)c3cc2C1	NPSR antag 13µM
Cc1c(N=C2C=C(Br)C(=O)C(Br)=C2)c(=O)n(-c2ccccc2)n1C	ERK EGF block inconclusive
COc1cccc(Cn2c(=O)c(C)nc3cnc(OCc4ccccc4)nc32)c1	none (no result: NPSR antag)
COCCN1C(=O)/C(=C/c2ccc(N3CCCC3)cc2C)SC1=S	ERK EGF block 22µM
Cc1nn(CC(=O)NCc2cc3ccccc3[nH]2)c(C)c1[N+](=O)[O-]	ERK EGF block 14.1µM
COC(=O)C(C(=O)OC)C(Cc1cc(F)cc(F)c1F)NC=O (configuration not stated)	none (no result: NPSR antag)
O=C1C(NS(=O)(=O)c2ccc(Cl)cc2)=C(N2CCCCC2)C(=O)c2ccccc21	ERK EGF block 14.1µM
CC1=NOC(=O)/C1=C\c1ccc(-c2ccc(Br)cc2)o1	ERK EGF block inconclusive
CC1=NN(c2ccccc2)C(=O)/C1=C\C=C1\N(C)c2ccccc2C1(C)C	ERK EGF block 15.8µM
CCN(CC)Cc1ccc(NC(=O)c2sc3cc(Cl)ccc3c2Cl)cc1	ERK EGF block 28µM
Cc1nc2c(cnn2-c2ccccc2Cl)c(=O)n1-c1ccc(N2CCC(C)CC2)cc1	NPSR antag 13µM (no result: ERK EGF block)
O=C(/C=C/c1ccccc1Cl)c1ccc(O)cc1	none
CC[C@@H]1OC(=O)[C@H](C)[C@H](O[C@@H]2C[C@](C)(OC)[C@H](O)[C@H](C)O2)[C@H](C)[C@H](O[C@@H]2O[C@@H](C)C[C@@H](N(C)C)[C@@H]2O)[C@](C)(O)C[C@H](C)C(=NOCOCCOC)[C@H](C)[C@H](O)[C@]1(C)O	none (no result: NPSR antag)
COc1ccc(N2CCN(c3ccc(NC(=O)c4ccc5c(c4)OCO5)cc3C#N)CC2)cc1	NPSR antag 5.01µM (no result: ERK EGF block)
N#Cc1ccc(CN2CCCC3(CCN(C(=O)c4ccncc4)CC3)C2)cc1	none (no result: NPSR antag)
O=C(c1ccncc1)N1CCC[C@@]2(CCN(c3cccc(-c4ccccc4)c3)C2)C1	none (no result: NPSR antag)
Cc1nn(CC(=O)NCc2ccccc2F)c(C)c1[N+](=O)[O-]	none
Cc1c(C(=O)O)cccc1-n1c(C)cc(/C=N/Nc2ccc([N+](=O)[O-])cn2)c1C	NPSR antag 10µM
Fc1ccc(C(c2ccc(F)cc2)N2CCN(C/C=C\c3ccccc3)CC2)cc1	none (no result: NPSR antag)
O=C(O)C(S)[C@@H](S)C(=O)O (some centres not stated)	none (no result: NPSR antag)
c1cncc(-c2ccc3ncnc(N4CCNCC4)c3c2)c1	none (no result: NPSR antag)
Cc1nc(N2CCOCC2)c2nc(-c3ccccc3)n(CC(C)(C)CN(C)C)c2n1	none (no result: NPSR antag)
CCN1/C(=C/C(C)=C/c2sc3ccccc3[n+]2CC)Sc2ccccc21	ERK EGF block 18µM, NPSR antag inconclusive
